High-throughput results from PubChem.
SMARCA2 activ: SMARCA2 (BRM) function activators, primary screen, cell-based, luminescence, high throughput | MG213 cells, MMTV-luciferase reporter, dexamethasone, overnight | activation, % at 9.1 µM | 1% of 370,000 active; in the data active means activation above about 7.8%;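 further: 0% = vehicle wells and 100% = reference activator wells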
DAX1 inh-1: DAX1 (NR0B1) inhibitors, primary screen, cell-based, HEK293, Gal4-DAX1, luciferase luminescence; Nuclear receptor subfamily 0 group B member 1 (Homo sapiens), P51843; HEK293 Gal4-DAX1 luciferase reporter; inhibition, % at 6.75 µM; 0.99% of 340,000 active;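 active means inhibition above the mean over all tested compounds plus 3 SD, cut at about 4.2% in these data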;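 further: 0% = DAX1-transfected cells with DMSO and 100% = empty-vector control cells with DMSO; inhibition shows as a rise in luminescence from relieved DAX1 repression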
Target sequence (P51843 207-470 limits assumed): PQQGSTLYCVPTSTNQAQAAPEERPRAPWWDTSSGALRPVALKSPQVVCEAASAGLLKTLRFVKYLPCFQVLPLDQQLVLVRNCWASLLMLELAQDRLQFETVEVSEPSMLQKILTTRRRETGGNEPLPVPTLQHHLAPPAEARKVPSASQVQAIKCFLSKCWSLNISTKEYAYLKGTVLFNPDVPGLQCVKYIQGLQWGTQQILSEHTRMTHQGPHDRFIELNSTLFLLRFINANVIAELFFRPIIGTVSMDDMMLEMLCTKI
hgDAF12 agonist: H. glycines DAF-12 receptor agonists, primary screen, cell-based, luminescence, HEK293, GAL4 fusion, UAS-luciferase. Nuclear hormone receptor DAF-12 (Heterodera glycines), GAL4 fusion. HEK293 GAL4-hgDAF12 UAS-luciferase reporter, agonist luminescence; normalized to butyrate control. 1.8% of 370,000 active. AID 687014, 2013. activation, % at 6.8 µM;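 active means activation above a cutoff set at the mean of all screened compounds plus 3 SD, cut at about 10% in these data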;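 further: 0% = DMSO wells and 100% = sodium butyrate wells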
hcDAF-12 act: H. contortus DAF-12 nuclear receptor activators, primary screen, cell-based, luminescence, HEK293, lit1-tk-luc reporter; HEK293 hcDAF-12 lit1-tk-luc reporter; 0% DMSO, 100% Δ7-dafachronic acid; activation, % at 6.8 µM; 1.4% of 370,000 active; AID 652067, 2013;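 active means activation above the mean of all tested compounds plus 3 SD, cut at about 5.5% in these data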;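 further: 100% = response to 3 µM Δ7-dafachronic acid high control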
DAX1 inh-2: DAX1 (NR0B1) inhibitors on StAR promoter, primary screen, cell-based, luminescence, SF-1 (NR5A1), full-length DAX-1; HEK293T StAR-luciferase reporter, SF-1/DAX-1 repression relief; inhibition, % at 6.8 µM; 1.1% of 370,000 active;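 active means inhibition above the mean over all tested compounds plus 3 SD, cut at about 3.6% in these data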;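 further: 0% = DAX-1 cells with DMSO and 100% = cells lacking DAX-1 with DMSO; higher inhibition means more luminescence from relief of DAX-1 repression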
ssDAF-12 act: S. stercoralis DAF-12 nuclear receptor activators, primary screen, cell-based, luminescence, HEK293, GRIP1 co-expression, lit1-tk-luc; activation, % at 6.8 µM; HEK293 ssDAF-12/GRIP1 lit1-tk-luc reporter; % of 3 µM dafachronic acid response; Nuclear hormone receptor DAF-12 (Strongyloides stercoralis); 1% of 370,000 active;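 active means activation above the mean over all tested compounds plus 3 SD, cut at about 0.9% in these data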;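 further: 0% = DMSO-only wells and 100% = 3 µM delta7-dafachronic acid wells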
Starred values were filed as active, the others as inactive; / = no result shown. Only some compounds are listed: those with a hit (about 4.8% of all), similar ones and a draw of the others.

SMILES | SMARCA2 activ | DAX1 inh-1 | hgDAF12 agonist | hcDAF-12 act | DAX1 inh-2 | ssDAF-12 act
Cc1ccc(C(=O)/C=C/N(C)C)cn1 | 0.8 | 6.8* | -0.8 | -1.9 | 1.9 | -1.1
NNC(=O)C(Cc1ccc(O)cc1)N1Cc2ccccc2C1=O (stereo not given) | -4.0 | -1.0 | -0.4 | -0.5 | -1.1 | -1.4
COC(=O)C1=C(C)N(CC2CC2)C(=NCc2cccc(C(F)(F)F)c2)N[C@H]1c1ccccc1 | / | 3.3 | / | / | / | /
COc1ccccc1/C=C/C(=O)NCCC1=CCCCC1 | 4.9 | 0.8 | 12.1* | 2.3 | 3.2 | 0.2
Cc1cc(C(=O)COC(=O)c2ccc(Cl)c(S(N)(=O)=O)c2)c(C)n1CC1CCCO1 (stereo not given) | -1.7 | 4.6* | -3.7 | -1.6 | -1.1 | -1.1
CC(=O)Nc1ccc(NC(=O)CCn2nnc3ccccc32)cc1 | -0.5 | -0.8 | 0.9 | 3.8 | 0.5 | 1.3*
CCN(CC(=O)Nc1c(F)cccc1F)C(=O)c1cc(S(=O)(=O)N(C)C)ccc1N1CCCC1 | -1.9 | -0.6 | -1.3 | -0.2 | 0.2 | -1.3
NC(=O)CC(NC(=O)Cc1ccc(Cl)cc1)c1ccc(NCC2CC2)c([N+](=O)[O-])c1 (stereo not given) | 2.0 | -0.4 | -0.4 | -2.6 | -0.1 | -1.0
CS(=O)(=O)c1cccc(-c2nnc(NC(=O)CCS(=O)(=O)c3ccccc3)o2)c1 | 0.3 | 4.6* | 3.3 | 0.9 | 0.7 | -0.4
CCN(CCCNC(=O)c1cc2c(-c3cccc(OC)c3)nn(C)c2s1)Cc1ccccc1 | -0.6 | 1.6 | 0.7 | 2.3 | -0.3 | -0.9
COc1cccc(NC(=O)COC(=O)Cc2ccc(Cl)cc2)c1 | 2.8 | 0.7 | 0.2 | -0.2 | 0.7 | 0.0
O=C(NC1CCCCN(Cc2cccc(Cl)c2)C1=O)c1cccc2nsnc12 (stereo not given) | -0.7 | / | -1.8 | 0.6 | -0.1 | -1.2
COc1cccc(OC)c1C(=O)Nc1ccc2c(c1)Cc1ccccc1-2 | -3.5 | 2.9 | 2.3 | 6.4* | 0.7 | 0.3
COc1ccccc1NC(=O)c1ccc2[nH]c(C)c(C)c2c1 | 3.1 | 2.5 | 10.5* | 3.3 | 1.0 | -0.4
Cc1ccccc1C(=O)Nc1cc(S(=O)(=O)N2CCCCC2)ccc1N1CCN(C)CC1 | -1.6 | 5.0* | -2.4 | 1.3 | -0.1 | -0.3
O=C1NCC(COCc2ccccc2)O1 (stereo not given) | 0.0 | 0.3 | -1.8 | -0.8 | 0.2 | -0.6
COc1ccc(NC(=O)Cn2cc(C(=O)c3ccco3)c3ccccc32)cc1 | -3.6 | -1.8 | -3.5 | 0.0 | -1.0 | -0.9
O=C(c1cc([N+](=O)[O-])[nH]n1)N1CCSCC1 | -1.5 | 5.4* | 1.1 | -0.3 | 1.9 | -2.2
CCC(=O)N1CCN(c2ccc(NC(=O)c3ccc(Br)o3)cc2)CC1 | 1.0 | -0.4 | 0.0 | -1.3 | 0.0 | -1.1
CCC1=Nc2ccc(Br)cc2C(c2ccccc2)N1CC(=O)OC (stereo not given) | 7.2 | -0.6 | 0.4 | 0.4 | -1.2 | -0.8
N/C(=N\N=C\c1cccc([N+](=O)[O-])c1)c1nonc1N | 3.2 | / | 6.7 | 2.2 | 0.8 | -0.9
COc1ccc2nc(Cl)c(/C=N/Nc3ccccn3)cc2c1 | 2.3 | 0.9 | 10.2 | 1.8 | 4.1* | -0.9
O=C(c1cc2ccccc2oc1=O)N(Cc1ccccc1F)C1CCS(=O)(=O)C1 (stereo not given) | 3.2 | 0.8 | 4.9 | 5.8* | 2.2 | -0.7
CCCc1cc(=O)oc2cc(OCC(=O)Nc3cc(C)on3)ccc12 | 1.9 | 0.3 | 1.9 | -0.2 | 0.2 | -0.7
O=C(O)CCCNc1n[nH]c(=O)[nH]c1=O | -0.3 | -0.5 | 2.4 | -0.3 | 0.1 | -1.1
SMILES | SMARCA2 activ | DAX1 inh-1 | hgDAF12 agonist | hcDAF-12 act | DAX1 inh-2 | ssDAF-12 act
CCNC(=S)N/N=C/c1cc(C)n(-c2ccc(Cl)cc2)c1C | 6.4 | 0.2 | 10.9* | 2.3 | 1.4 | -1.4
Cc1ccc(-n2c(SCn3nnc4ccccc4c3=O)nnc2-c2cccnc2)c(C)c1 | -1.0 | -0.6 | 1.0 | 0.4 | -0.2 | -1.7
Cc1ccccc1N=C1Nc2ccccc2CS1 | 3.5 | 0.8 | 11.0* | 2.5 | 0.5 | 0.3
O=S1(=O)CC=C(CSC(=S)NC2CCS(=O)(=O)C2)C1 (stereo not given) | -5.5 | 4.3* | 3.8 | -1.2 | -0.1 | -0.1
CC(C)=CC(=O)OCc1cc([N+](=O)[O-])cc2c1OCOC2 | 4.3 | 0.5 | 10.6* | 1.0 | 3.8* | 1.0*
O=C(Nc1ccc(F)cc1F)c1ccc2c(c1)OCCO2 | 1.2 | -1.1 | 12.6* | 5.5 | 1.9 | 0.4
Cc1c(C(=O)Nc2nccs2)sc2nc(-c3cccs3)cc(C(F)(F)F)c12 | 2.0 | 0.0 | 1.1 | 3.3 | 0.7 | 1.2*
CCn1c(COc2ccc(Cl)cc2)nnc1SC1CCc2ccccc2C1=O (stereo not given) | -2.8 | 0.6 | -2.7 | 3.2 | 0.5 | 1.5*
O=C(Cc1ccc(Cl)cc1)OCC(=O)N1CCCCCC1 | -0.9 | 0.3 | 2.6 | 0.8 | 0.3 | -1.2
O=C(/C=C/c1cccs1)Nc1ccc([N+](=O)[O-])cc1 | -0.5 | -0.1 | 5.3 | 4.5 | 0.1 | -0.7
CCCCn1c(=O)[nH]c(=O)c2c1nc(-c1ccsc1)n2Cc1ccccc1 | 0.8 | -0.5 | -0.9 | -0.8 | -0.5 | -1.3
CCCCOC(=O)c1nnc(-c2ccccc2)o1 | -2.5 | 5.1* | -1.7 | 0.0 | -0.2 | -1.8
CC(C)(C)OC(=O)NOCC(=O)N(CC(=O)c1ccccc1)Cc1ccccc1 | -0.4 | -0.1 | -0.5 | -1.0 | 0.1 | -1.6
N#C/C(=N\O)c1nc2ccccc2s1 | -3.9 | 2.7 | 2.6 | 1.1 | -0.1 | -0.8
Cc1nc(Cl)sc1C(=O)Nc1ccc(C(C)(C)C)cc1 | 3.7 | 5.2* | 4.6 | 0.9 | -0.8 | -0.1
COCCCNC(=O)c1ccc(CN2CCc3ccccc3C2)cc1 | -2.3 | 20.8* | 1.3 | -1.7 | 0.2 | -1.2
COc1cccc(-c2nc(-c3ccc(C(=O)O)cc3)no2)c1 | 4.8 | 1.8 | 9.0 | 3.5 | 1.8 | 1.0*
O=C(CCSc1ccccc1)N1CCOCC1 | 3.6 | 1.6 | 10.3 | 4.5 | 1.6 | -0.7
Cc1ccc(N2C(=O)c3ccccc3NC2c2ccccc2O)cc1 (stereo not given) | 1.6 | -0.1 | 11.3* | 3.2 | 0.2 | 0.1
O=C(NCC1CCCCC1)c1cccc(Br)c1 | -0.9 | 0.0 | 0.8 | 1.1 | 0.0 | -0.1
Cn1c(/N=C/c2cccs2)nc2ccccc21 | 5.8 | 0.3 | 3.8 | 5.8* | -0.5 | -0.4
